Assay outcomes deposited in PubChem by several laboratories.
Mac1 fbg enh: CD11b/CD18-fibrinogen binding enhancement; P05107+P11215; K562 CD11b/CD18 adhesion to fibrinogen, ATPlite luminescence; activation, % at 10 µM; 93,000 compounds, 0.07% hits;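 active = 10 µM primary screen giving 50% or more activity, confirmed by 40% or more on retest at that dose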
PTK2B oligo ant: antagonists of human Pyk2 oligomerization; 99,000 compounds, 0.83% hits; z-score (the deposit names both 25 µM and 10 µM); Q293 cells, Pyk2 FERM NanoBiT luminescence; stronger effect = lower value;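 active = Z-score of -3 or lower, scaled per plate to the spread of control and sample wells; inactive = z-score above -3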;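 note: negative z-score means lost luminescence so less FERM oligomerization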
CD11b adhes inh: blocks human CD11b/CD18 adhesion to fibrinogen; K562 CD11b/CD18 adhesion to fibrinogen, ATPlite luminescence; Mn2+ added to activate the integrin; inhibition, % at 10 µM; 93,000 compounds, 0.54% hits; AID 1497;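 active = primary inhibition of 50% or more at 10 µM, then 40% or more on retest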
Cav3 T inh: inhibitors of human Cav3.2 T-type calcium channel; O95180; Cav3.2-expressing cells, Fluo-4 calcium fluorescence FDSS; stronger effect = lower value; 100,000 compounds, 4% hits; B-score at 10 µM;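 active = single-dose well whose peak fluorescence ratio is a statistical outlier from its plate by either plate-standardised score or position-corrected B-score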
Target sequence (O95180 whole entry, looked up): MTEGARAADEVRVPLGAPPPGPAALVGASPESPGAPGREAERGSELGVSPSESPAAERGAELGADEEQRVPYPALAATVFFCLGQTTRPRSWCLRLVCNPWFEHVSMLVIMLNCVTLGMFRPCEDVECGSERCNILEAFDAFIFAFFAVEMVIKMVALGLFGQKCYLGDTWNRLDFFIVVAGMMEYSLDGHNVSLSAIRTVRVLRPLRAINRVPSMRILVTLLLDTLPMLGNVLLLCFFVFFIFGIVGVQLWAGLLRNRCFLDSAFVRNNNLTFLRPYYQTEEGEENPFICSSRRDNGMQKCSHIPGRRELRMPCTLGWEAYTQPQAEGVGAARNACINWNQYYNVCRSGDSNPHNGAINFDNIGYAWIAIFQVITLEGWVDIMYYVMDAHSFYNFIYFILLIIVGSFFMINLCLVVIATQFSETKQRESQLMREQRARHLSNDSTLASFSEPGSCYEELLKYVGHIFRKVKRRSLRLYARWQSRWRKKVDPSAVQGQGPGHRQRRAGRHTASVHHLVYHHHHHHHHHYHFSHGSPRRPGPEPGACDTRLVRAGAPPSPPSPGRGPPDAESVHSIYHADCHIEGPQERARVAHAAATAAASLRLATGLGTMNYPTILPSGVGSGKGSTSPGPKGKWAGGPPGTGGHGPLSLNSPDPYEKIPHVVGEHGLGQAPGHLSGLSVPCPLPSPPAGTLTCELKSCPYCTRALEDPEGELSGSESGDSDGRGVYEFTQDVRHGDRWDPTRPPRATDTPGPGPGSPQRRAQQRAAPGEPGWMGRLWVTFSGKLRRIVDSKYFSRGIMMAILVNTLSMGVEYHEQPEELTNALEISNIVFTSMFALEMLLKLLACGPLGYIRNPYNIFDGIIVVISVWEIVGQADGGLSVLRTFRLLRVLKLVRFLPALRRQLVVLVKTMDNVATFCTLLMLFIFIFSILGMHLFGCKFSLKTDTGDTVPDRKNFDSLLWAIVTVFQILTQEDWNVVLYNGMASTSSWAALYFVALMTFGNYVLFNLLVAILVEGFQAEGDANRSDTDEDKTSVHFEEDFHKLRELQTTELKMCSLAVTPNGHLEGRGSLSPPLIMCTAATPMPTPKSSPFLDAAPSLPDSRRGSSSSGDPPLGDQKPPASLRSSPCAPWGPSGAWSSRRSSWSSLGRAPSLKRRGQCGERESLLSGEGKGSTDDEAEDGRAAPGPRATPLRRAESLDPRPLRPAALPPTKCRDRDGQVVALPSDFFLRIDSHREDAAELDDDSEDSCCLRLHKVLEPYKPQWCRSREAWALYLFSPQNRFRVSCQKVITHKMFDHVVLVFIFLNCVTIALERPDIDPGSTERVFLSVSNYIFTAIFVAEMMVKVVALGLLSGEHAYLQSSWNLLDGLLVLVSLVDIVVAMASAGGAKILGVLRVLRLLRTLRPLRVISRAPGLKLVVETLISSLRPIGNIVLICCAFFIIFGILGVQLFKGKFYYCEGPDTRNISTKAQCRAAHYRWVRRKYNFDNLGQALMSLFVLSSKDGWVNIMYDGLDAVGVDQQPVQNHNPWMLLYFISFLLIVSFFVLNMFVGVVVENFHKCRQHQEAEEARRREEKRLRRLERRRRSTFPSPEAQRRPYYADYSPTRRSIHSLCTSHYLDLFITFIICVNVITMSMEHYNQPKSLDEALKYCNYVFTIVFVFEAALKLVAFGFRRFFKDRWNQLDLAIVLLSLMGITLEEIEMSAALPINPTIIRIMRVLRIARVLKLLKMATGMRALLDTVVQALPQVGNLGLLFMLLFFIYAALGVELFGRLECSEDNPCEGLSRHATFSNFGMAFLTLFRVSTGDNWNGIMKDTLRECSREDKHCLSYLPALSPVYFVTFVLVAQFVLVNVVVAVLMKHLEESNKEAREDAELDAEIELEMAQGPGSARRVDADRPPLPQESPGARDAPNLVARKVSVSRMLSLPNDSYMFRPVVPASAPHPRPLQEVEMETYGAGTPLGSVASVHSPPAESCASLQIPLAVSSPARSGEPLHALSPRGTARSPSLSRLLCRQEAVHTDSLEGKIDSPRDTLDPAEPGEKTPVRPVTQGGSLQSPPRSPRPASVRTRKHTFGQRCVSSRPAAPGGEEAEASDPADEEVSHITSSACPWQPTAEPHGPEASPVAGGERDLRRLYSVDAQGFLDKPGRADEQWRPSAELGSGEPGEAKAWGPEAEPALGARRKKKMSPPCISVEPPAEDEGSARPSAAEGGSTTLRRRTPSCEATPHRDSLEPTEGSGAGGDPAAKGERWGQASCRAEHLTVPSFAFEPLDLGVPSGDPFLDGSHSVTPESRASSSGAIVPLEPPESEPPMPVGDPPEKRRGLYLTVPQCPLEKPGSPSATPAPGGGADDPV
MRP reversal: compounds reversing MRP-mediated drug resistance. H69AR cells + 2 uM doxorubicin, CellTiter-Glo, 72 h. differential viability (reversal), % at 10 µM. 85,000 compounds, 0.04% hits;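 active = viability drop by adding the cancer drug above about 55%, with treated viability meeting a 40% cutoff, limit read from the data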;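 note: viability without doxorubicin minus viability with 2 µM doxorubicin for each compound; larger differential means the compound sensitizes cells more to doxorubicin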
MRP-1 activ: activators of MRP-1. 140,000 compounds, 0.61% hits. H69AR cells + doxorubicin, viability rescue, CellTiter-Glo. AID 799. viability increase, % at 10 µM;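 active = viability gain under doxorubicin at or above a set limit, the compound median plus 3 SD, cut at about 4.7% in these data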;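 note: MRP-1 overexpressing cells given doxorubicin 25 µM after compound pretreatment; 18-22 h compound pretreatment then 72 h with doxorubicin before readout; 0% = doxorubicin-only wells and 100% = vehicle-treated cells without doxorubicin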
The depositor's hits bear a star; / = no result given. Shown are actives, neighbours in structure and some others; about 4.1% of the full set was active somewhere.

SMILES | Mac1 fbg enh | PTK2B oligo ant | CD11b adhes inh | Cav3 T inh | MRP reversal | MRP-1 activ
O=c1c([N+](=O)[O-])c(NCCN2CCCCCC2)c2ccccc2n1-c1ccccc1 | / | / | / | / | / | -3
CC(C)Cc1csc(NC(=O)c2ccc(Cl)cc2)c1C(=O)O | -7 | / | 100* | / | / | 4
Cc1cc(NC(=O)c2cccc(F)c2)no1 | / | 1.1 | / | / | -8 | -1
O=C(CSC1=NCCS1)Nc1ccnc2ccccc12 | -10 | -0.01 | 100* | -1.3 | -3 | -2
CC(/C=C1\SC(=S)N(NC(=O)c2ccc(O)cc2)C1=O)=C\c1ccccc1 | / | / | / | / | / | 7.9*
CCCCNS(=O)(=O)c1ccc2nc(SCC(=O)Nc3ccccc3)[nH]c2c1 | / | / | / | / | / | -2
Clc1ccc(C(c2nnnn2C2CCCC2)N2CCN(c3nc4ccccc4s3)CC2)cc1 (stereo unspecified) | / | -3.3* | / | -8.1* | -24 | /
CCOC(=O)C(C(=O)OCC)c1cc(Br)c2noc3c2c1C(=O)c1ccccc1-3 | -4 | -0.64 | 7 | -5.5* | / | -2
c1cnc(N2CCN(c3nc4ccccc4n4cnnc34)CC2)nc1 | -1 | 0.13 | -8 | 0.48 | -8 | 2
Cc1ccc(CN(C(=O)C(F)(F)F)C(C(=O)NC2CCCCC2)c2ccco2)cc1 (stereo unspecified) | / | 0.22 | / | -5.4* | 6 | 1
CN(C)S(=O)(=O)c1ccc(C(=O)Nc2cccnc2)cc1 | -5 | 0.47 | -8 | 0.11 | 3 | -1
Cc1ccccc1C(C(=O)NCc1ccco1)N(CC1CCCO1)C(=O)Cn1nnc2ccccc21 (stereo unspecified) | -2 | -0.06 | 0 | -3.8* | 8 | -3
CCCC(C(=O)NCc1ccco1)N(C(=O)CNS(=O)(=O)c1ccc(Cl)cc1)C1CCCC1 (stereo unspecified) | -4 | 1.3 | 9 | -8.4* | 9 | -1
COc1ccc(NC(=O)C2CCN(Cc3cnn(-c4ccccc4)c3-n3cccc3)CC2)cc1OC | -5 | -0.95 | 13 | -1.5 | 13 | -3
CC(C)c1ccc(NC(=O)Cn2cccc2C2=NC(c3ccccc3)CO2)cc1 (stereo unspecified) | / | -3 | / | / | / | -2
CC1CCc2nc3ccccc3c(C(=O)OCC(=O)N3CCc4ccccc43)c2C1 (stereo unspecified) | / | / | / | / | / | -3
COc1ccccc1N1CCN(C(=O)Nc2cccc(Cl)c2)CC1 | -1 | 0.77 | -20 | -1.3 | 15 | 1
C/C(=N\NC(=O)CC1N=C(Cc2ccccc2)NNC1=O)c1ccc(Cl)cc1Cl (stereo unspecified) | 7 | 0.65 | 9 | -4.7* | -12 | -4
O=C(Nc1nc(-c2cccs2)cs1)c1cccc(S(=O)(=O)N2CCCCC2)c1 | 0 | -1.2 | 16 | -9.2* | 9 | -2
COc1cc(C2/C(=C(/O)c3ccc(OCC(C)C)cc3)C(=O)C(=O)N2CCN(C)C)ccc1O (stereo unspecified) | 2 | 2.2 | -8 | 0.88 | 21 | -1
CCC1SC2=NC(C)=C(C(=O)OCCOC)C(/C=C/c3ccccc3OC)N2C1=O (stereo unspecified) | / | 0.24 | / | -5.8* | 7 | 4
O=C(Cc1ccc(-n2c(=O)[nH]c3ccsc3c2=O)cc1)N1CCN(c2ccc(Cl)cc2)CC1 | / | / | / | / | / | 5.0*
O=C(COC(=O)CC12CC3CC(CC(Br)(C3)C1)C2)NC(=O)NCc1ccco1 | / | -0.04 | / | -1.9 | 27 | -2
CCOC(=O)c1cc2sccc2n1CC(=O)OC(C)C | -7 | -0.82 | 8 | -1.7 | 17 | -2
CCOc1ccc(NC(=O)CSc2nnc(Cc3cccn3C)n2-c2ccc(F)cc2)cc1 | -6 | / | -2 | -7.4* | -4 | -4
SMILES | Mac1 fbg enh | PTK2B oligo ant | CD11b adhes inh | Cav3 T inh | MRP reversal | MRP-1 activ
Cc1nnc(SCCn2c(N3CCC(C)CC3)nc3c2c(=O)n(C)c(=O)n3C)s1 | / | 0.38 | / | 0.33 | 1 | /
CCOC(=O)c1c(N2C(=O)Nc3cc(Cl)c(Cl)cc3N2O)sc2c1CCCCC2 | / | -0.8 | / | -3.9* | / | 0
CCCCc1c(C)nn(-c2nnc3c4ccccc4n(CC)c3n2)c1C | 0 | -1.6 | 9 | -1.9 | -18 | -2
C=CCc1cccc(CNc2c(C)n(C)n(-c3ccccc3)c2=O)c1O | 6 | -0.32 | 1 | -4* | 22 | -3
COc1ccc(-c2onc(C)c2-c2ccc(C(=O)OC(C)C)o2)c(O)c1 | -1 | -2.4 | -2 | -5.2* | 1 | -4
CCCCN(CCCC)S(=O)(=O)c1ccc(NC(=O)c2cccs2)cc1 | -2 | -3.2* | 51 | -0.78 | -7 | -3
Cc1ccc(S(=O)(=O)N2C(=O)CCC2C(=O)N2CCN(C)CC2)cc1 (stereo unspecified) | -3 | -0.22 | -6 | 0.48 | 15 | -1
O=C(CCN1C(=O)/C(=C/C=C/c2ccccc2)SC1=S)Nc1cccnc1 | / | / | / | / | / | 0
COc1ccc(S(=O)(=O)N2CCC(C(=O)N3CCc4ccccc4C3)CC2)cc1C | -1 | 0.11 | 4 | -5* | -20 | -3
C=CCc1ccc(O)c(-c2ccc(O)c(CC=C)c2)c1 | / | / | / | -5.4* | / | /
CCOC(=O)c1cnn(-c2ccccc2)c1-n1cccc1C(=O)C(=O)Nc1ccc(F)cc1 | 2 | 1.2 | 8 | -4.3* | / | -2
CCOC(=O)Cc1nn2c(=O)cc(C)nc2s1 | -6 | -0.33 | -5 | -5* | 0 | -1
CCOC(=O)n1c(=O)n(Cc2ccc(Cl)c(Cl)c2)c2ccccc21 | -3 | -1.1 | 35 | / | / | -1
NC(=O)C1(N2CCCCC2)CCN(Cc2ccc(F)cc2)CC1 | -1 | 2.2 | -21 | -4.2* | 6 | -1
COc1ccc(/C=C/C(=O)NCC(=O)N/N=C/c2cc(Br)ccc2OC)cc1 | / | -1.6 | / | -0.42 | -12 | -5
Cn1c(=O)c2c(nc(Cl)n2Cc2ccncc2)n(C)c1=O | 2 | 0.49 | -5 | 0.77 | -3 | 0
CCOc1cc(C(=S)N2CCCCC2)ccc1OS(=O)(=O)c1ccc(Cl)cc1 | / | -1 | / | -5* | / | -1
Nc1nnc(CSCc2ccccc2)s1 | -5 | -0.27 | -2 | -1.1 | / | 2
O=C(NCCc1c[nH]c2ccccc12)C(=O)NCC1OCCN1S(=O)(=O)c1ccc(F)cc1 (stereo unspecified) | / | / | / | -5.9* | / | -3
